Screening data as filed in PubChem BioAssay.
Sampled rows, rich in hits. Any-hit rate of the full collection: about 27%.
sEH act – soluble epoxide hydrolase activators, primary screen, biochemical, human sEH | Bifunctional epoxide hydrolase 2 (Homo sapiens), P34913 | purified human sEH enzymatic activity, activator screen | activation, % at 2 µM | actives 0.04% (n = 91,000) | AID 717, 2007; in the data active means activation above about 37%
CYP2C9 act – human CYP2C9 activators, primary screen, biochemical, luminescence; Cytochrome P450 2C9 (Homo sapiens), P11712; recombinant CYP2C9, luciferin-H conversion; stronger effect = higher value; factor 1 = untreated enzyme, 0 = blocked; activation factor at 5 µM; actives 1.4% (n = 96,000);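 active means activation factor of 2 or more for CYP2C9 at a 5 µM dose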;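 further: 0 = sulfaphenazole-blocked wells and 1 = vehicle-only wells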
CYP2C19 act – human CYP2C19 activators, primary screen, biochemical, luminescence. activation factor at 5 µM. recombinant CYP2C19, luciferin-H EGE luminescence; stronger effect = higher value; 0 = fully inhibited enzyme, 1 = untreated enzyme. Cytochrome P450 2C19 (Homo sapiens), P33261. 96,000 tested, under 10 active;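 active means activation factor of at least 2 at 5 µM in the primary screen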;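 further: 0 = wells with 2.5 mM tranylcypromine and 1 = vehicle-only wells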
Target sequence (P33261 whole entry, looked up): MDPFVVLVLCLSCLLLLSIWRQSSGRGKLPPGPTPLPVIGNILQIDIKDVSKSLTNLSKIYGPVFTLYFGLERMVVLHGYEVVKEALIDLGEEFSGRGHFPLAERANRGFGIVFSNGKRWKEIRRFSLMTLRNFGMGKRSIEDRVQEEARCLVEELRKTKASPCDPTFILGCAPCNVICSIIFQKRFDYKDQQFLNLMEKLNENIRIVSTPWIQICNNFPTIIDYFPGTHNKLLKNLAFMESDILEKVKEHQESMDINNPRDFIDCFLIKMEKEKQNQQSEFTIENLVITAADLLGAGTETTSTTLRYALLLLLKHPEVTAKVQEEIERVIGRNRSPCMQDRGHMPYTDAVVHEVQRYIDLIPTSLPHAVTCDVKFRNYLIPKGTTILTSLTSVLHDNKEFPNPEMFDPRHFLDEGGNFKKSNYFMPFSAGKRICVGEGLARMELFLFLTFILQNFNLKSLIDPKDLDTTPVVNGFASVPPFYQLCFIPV
sEH inhibitor – soluble epoxide hydrolase inhibitors, primary screen, biochemical, human sEH; actives 0.34% (n = 91,000); recombinant human sEH enzymatic activity assay; Bifunctional epoxide hydrolase 2 (Homo sapiens), P34913; inhibition, % at 2 µM; in the data active means inhibition above about 80%
CYP2C19 inhib – blockers of cytochrome P450 2C19 activity – biochemical, luminescence, ADME assay, primary screen; P33261; CYP2C19 Supersomes, luciferin-H EGE luminescence, 30 min; inhibition, % at 5 µM; actives 21% (n = 96,000);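 active means CYP2C19 inhibition above a set limit at 5 µM in the primary screen, cut at about 50% in these data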;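 further: plate controls were negative control wells for no effect and 2.5 mM tranylcypromine positive control for full effect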
CYP2C9 inhib – blockers of cytochrome P450 2C9 activity – biochemical, luminescence, ADME assay, primary screen; P11712; CYP2C9 Supersomes, luciferin-H conversion; inhibition, % at 5 µM; actives 20% (n = 96,000); AID 777, 2007;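 active means blocking of liver enzyme CYP2C9 beyond about 50% at 5 µM, limit read from the data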
Numbers without * were called inactive; . = not tested or not shown.

SMILES	sEH act	CYP2C9 act	CYP2C19 act	sEH inhibitor	CYP2C19 inhib	CYP2C9 inhib
COC(=O)CNC(=O)c1c(-c2c(Cl)cccc2Cl)noc1C	3	0.4	0.5	-1	48	58*
c1ccc(CN2CCN(c3ncnc4c3[nH]c3ccccc34)CC2)cc1	-17	0.5	0.5	18	54*	55*
O=C(CSc1cn(CCNC(=O)c2cccs2)c2ccccc12)NCc1ccccc1	-23	0	0.1	25	86*	98*
CC(=O)Nc1ccc(NS(=O)(=O)c2ccc3ccccc3c2)cc1	7	0.3	0	-5	99*	75*
Cc1nn(Cc2ccc(C(=O)N3c4ccc(F)cc4CCC3C)o2)c(C)c1Br (stereo unspecified)	-9	0.5	0.1	9	87*	48
Cc1ccc(C)c(S(=O)(=O)N2CCN(CC(=O)Nc3ccc4c(c3)OCCO4)CC2)c1	-20	1	0.2	20	85*	-1
CCOC(=O)c1c(N)nn(C(=O)C(C)C)c1-c1ccccc1	-10	0.6	0.3	13	69*	41
CCOC(=O)c1[nH]c2cc3c(cc2c1NC(=O)CN1CCC(C)CC1)OCO3	-5	0.3	0.4	4	61*	68*
Fc1cccc(F)c1CN1CCN(c2ncccn2)CC1	7	0.6	0.2	-4	79*	43
CC1(C)CC(OC(=O)c2ccco2)CC(C)(C)N1O	-4	0.8	0.9	5	7	19
COc1ccc(N2CCN(C(=O)NC34CC5CC(CC(C5)C3)C4)CC2)cc1	-10	0.4	0.4	12	63*	59*
CCOc1ccc(C(=O)NCC(=O)OC(C)C(=O)NCc2ccco2)cc1OCC (stereo unspecified)	-8	1.1	0.6	9	44	-6
Cc1ccc(SCc2cn3c(C)csc3n2)cc1	14	2.9*	0.1	-15	90*	-187
Cc1ccc(OCc2nn3c(-c4n[nH]c5c4CCC5)nnc3s2)cc1	.	0.8	0.9	.	8	18
Cc1cc2occ(CC(=O)Nc3nccs3)c2cc1C(C)C	9	1	1.2	-9	-17	-1
COc1ccc(S(=O)(=O)N(Cc2ccccc2)Cc2nc(-c3ccccc3)no2)cc1	-1	0.1	0.1	4	87*	92*
COC(=O)c1ccc(CSc2nc3sc4c(c3c(=O)n2C)CCCC4)o1	.	0.1	0.2	.	84*	94*
O=C(Nc1ccccn1)c1ccc(COc2ccccc2Cl)o1	6	.	.	-3	.	.
COc1ccccc1NS(=O)(=O)c1ccc(NC(=O)c2nc3nc(C)cc(C(F)F)n3n2)cc1	6	0.4	0.7	-4	26	61*
O=C(Cn1cc(C(=O)c2cccs2)c2ccccc21)NC1CCCCC1	-2	0.3	0.5	-1	55*	72*
Cc1ccc(CSc2nc3ccccc3c(=O)n2Cc2ccco2)cc1	-2	.	.	2	.	.
Cc1ccccc1C(=O)NC(=S)Nc1sc2c(c1C#N)CCC(C)C2 (stereo unspecified)	-8	0.4	0.7	10	34	63*
CC(Oc1cccc(Cl)c1)C(=O)Nc1cc(=O)n(C)c(=O)n1C (stereo unspecified)	5	0.8	0.7	-5	34	15
Cc1cc(NC(=O)c2ccccc2Cl)c(C(C)C)cc1O	-4	3.1*	0.3	3	65*	-210
O=C(NCCOC(=O)c1ccccc1C(=O)OCCNC(=O)c1cccnc1)c1cccnc1	-6	0.3	0	4	96*	68*
SMILES	sEH act	CYP2C9 act	CYP2C19 act	sEH inhibitor	CYP2C19 inhib	CYP2C9 inhib
Cc1cccc(OCCCC(=O)NCc2ccco2)c1	11	1	0.6	-8	45	-1
CCSc1nnc(C)n1-c1ccc(C(=O)O)cc1	9	1.2	1.1	-8	-10	-18
Cc1ccc2oc(=O)c3cnn(CC(=O)Nc4ccccc4N4CCN(C)CC4)c3c2c1	.	0.5	0.9	.	9	49
CC(=O)c1cc(-c2ccccc2)n(CCC(=O)NCc2cccs2)c1C	-20	0.5	0.3	22	73*	54*
CC(=O)NCCn1c(SCc2ccc(C)cc2C)nc2ccccc2c1=O	5	0	0	-3	98*	98*
CCOc1ccc(-c2cc3nc(C4CCN(C(=O)OC(C)(C)C)CC4)c(C(=O)O)cn3n2)cc1	-13	0.2	1.1	13	-7	81*
COc1ccc(N2CC(C(=O)O)CC2=O)cc1 (stereo unspecified)	-16	.	.	19	.	.
COc1ccc2nc(NC(=O)CSc3nc(C)cc(C)n3)sc2c1	-4	0.2	0.1	3	90*	84*
COc1ccccc1NC(=O)c1nn(-c2ccc(F)c(F)c2)ccc1=O	-2	1.3	1.1	4	-12	-30
Cc1nc(SCC(=O)Nc2c(C)n(C)n(-c3ccccc3)c2=O)n[nH]1	9	.	.	-8	.	.
C=CCc1ccccc1OCCCCN1CCCC1	.	1.1	0.9	.	6	-11
COc1ccccc1C1C(C(=O)c2sc(C)nc2C)=C(O)C(=O)N1CCN1CCOCC1 (stereo unspecified)	.	1.1	1	.	-4	-8
CC(=O)Nc1ccc(OCC(O)Cn2nc(C)nc2C)cc1 (stereo unspecified)	2	1.1	1	2	3	-7
CCOc1cc(C(c2c(C)[nH][nH]c2=O)c2c(C)[nH][nH]c2=O)ccc1OCc1ccc([N+](=O)[O-])cc1	-9	0.7	0.4	10	60*	34
COCN(C#N)c1nc(OC)nc(OC)n1	.	1	1	.	-1	-2
Cc1ccc(CN2CCNC2=O)cc1	10	0.9	1	-10	3	12
COc1ccc(OC)c(-c2cc(C3CCN(c4ncccc4[N+](=O)[O-])CC3)[nH]n2)c1	2	0.5	0.8	-1	22	49
Cc1cc(=S)[nH]c2c(C)cccc12	-4	1.7	0.8	3	18	-67
CN1CCC(=NNC(=O)C(=O)NC(C)(C)C)CC1	13	0.4	0.7	-14	31	55*
c1ccc(CN2CCN(c3nc4ccccc4c4ccccc34)CC2)cc1	3	0.1	0.7	-6	28	92*
Cc1ccc(NC(=O)C(=O)c2c(-c3ccccc3)cc3ccccn23)cc1S(=O)(=O)N1CCOCC1	1	1.2	0.1	1	88*	-18
